From PubChem BioAssay (NCI)
The panel holds about 83,000 compounds, 20% with a hit somewhere; the sample as a whole holds those more often.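 Values shown are percent growth following 48 h exposure of cells in 96-well plates to a single concentration of compound; below 10 was considered active.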 Unmarked numbers belong to inactive results. Activity calls are given as the source filed them.

The molecules below were run on HL-60(TB) leukemia (assay: NCI-60 one-dose screen, 48 h (100 = growth as untreated, 0 = no growth, -100 = all killed)). Settings: 10 µM unless noted.
Molecule CCN(CC)CCN(CCN(CC)CC)c1ccccc1 has a growth of 87.9%.
In the case of O=C1c2ccccc2C(=O)c2c1oc1oc3c(c(=O)c21)c(=O)n(-c1ccccc1)c1ccccc31, the growth is reported as 7.05% (active).
CN1C(=O)NC(c2ccc3c(c2)OCO3)C=C1c1ccccc1 (stereo not given) was tested, and the growth was 99%.
Work on Cc1ccc2[nH]c(=O)c3c(c2c1)OC(N)=C(C#N)C31C(=O)c2cccc3cccc1c23 (stereo not given) yielded a growth of 98.6%.
In the case of C(/C=C/c1ccccc1)=Nc1ccc(CCc2ccc(N=C/C=C/c3ccccc3)cc2)cc1, the growth is reported as 42.9%.
Molecule Cc1ccc2c(c1)O/C(=C\c1ccc([N+](=O)[O-])o1)C2=O has a growth of 17.2%.
Work on O=C(c1nc2ccccc2[nH]1)C1C(c2ccc(F)cc2)C2CC3CCCCC3N2[C@@]12C(=O)Nc1ccc(Cl)cc12 (stereo not given in full) yielded a growth of 33.2%.
COc1cc2ncnc3c2cc1OCCCCCN(C)Cc1ccc(Br)cc1N3 was tested, and the growth was 33.7%.
Nc1cc2c(cc1Cl)C(=O)c1ccccc1C2=O was tested, and the growth was 81%.
For COc1ccc(N(Cc2cc(OC)c(OC)c(OC)c2)C2OC(=O)c3ccccc32)cc1 (stereo not given), the growth was 2.92% (active).
In the case of COc1cc(CNC(=O)CCCC/C=C/C(C)C)ccc1OCc1cn(-c2cccc([N+](=O)[O-])c2)nn1, the growth is reported as 109%.
In the case of CCCCN(CCCC)C(=O)[C@H](CC)[C@@H]1CC[C@@H](C)[C@@H]([C@H](C)[C@@H](O)[C@@H](C)C(=O)[C@H](CC)C2O[C@]3(C=CC(=O)[C@]4(CC[C@@](C)([C@H]5CC[C@](O)(CC)[C@H](C)O5)O4)O3)[C@H](C)C[C@@H]2C)O1 (stereo not given in full), the growth is reported as -1.52% (active).
With CC1NC(=S)NC(=O)/C1=C/c1cc(=O)oc2c1ccc1ccccc12 (stereo not given) the growth was 102%.
CSC1=N/C(=C\c2cccc(OCc3ccc(Cl)cc3)c2)C(=O)N1 was tested, and the growth was 77.8%.
For Nc1cccc(-c2nc3sccn3c2-c2ccnc(NCCCNS(=O)(=O)c3cccc4ccccc34)n2)c1, the growth was 7% (active).
For C=C1C(=O)O[C@H]2[C@H]1CC/C(COC(=O)NCc1ccc(Cn3c(=O)sn(-c4ccccc4)c3=O)cc1)=C\CC[C@@]1(C)O[C@@H]21, the growth was -25.2% (active).
With COc1ccc(-c2cc(=O)n(-c3nc4ccccc4[nH]3)[nH]2)cc1OC the growth was 35.4%.
With C/C(=N\O)c1ccccn1 the growth was 112%.
In the case of O=C1/C(=C/c2ccc(Cl)cc2)CCC/C1=C\c1ccc(Cl)cc1, the growth is reported as 83%.
With COc1cc2c(c(OC)c1OC)-c1ccc(NNC(=S)N(Cc3cccc(C[N+](Cc4cccc(CNC56CC7CC(CC(C7)C5)C6)c4)(Cc4cccc(CNC56CC7CC(CC(C7)C5)C6)c4)Cc4cccc(CN(C(=S)NNc5ccc6c(cc5=O)[C@@H](NC(C)=O)CCc5cc(OC)c(OC)c(OC)c5-6)C56CC7CC(CC(C7)C5)C6)c4)c3)C34CC5CC(CC(C5)C3)C4)c(=O)cc1[C@@H](NC(C)=O)CC2 (stereo not given in full) the growth was -63.4% (active).
COC(=O)c1c(-c2ccccc2)csc1NC(=O)c1c(-c2ccccc2)noc1C showed a growth of 28.3%.
Molecule O=C(Nc1cccc(Cl)c1)Oc1c(Br)c(Br)c(Br)c(Br)c1Br has a growth of 88.4%.
For C=C(C)[C@@H]1CC[C@]2(C(=O)N3CCN(CC)CC3)CC[C@]3(C)[C@H](CC[C@@H]4[C@@](C)(CCC(=O)N5CCN(CC)CC5)[C@H](C(=C)C)CC[C@]43C)[C@@H]12, the growth was 30.4%.
O=C1NC(=Nc2ccc(S(=O)(=O)Nc3nccs3)cc2)S/C1=C\c1coc2ccccc2c1=O showed a growth of 107%.
For Brc1ccc(Nc2nc3ccccc3nc2Nc2ccc(Br)cc2)cc1, the growth was -12.3% (active).
In the case of COc1cc(/C=C/c2cc(/C=C/c3ccc(O)c(OC)c3)n(-c3ccc(Cl)cc3)c(=O)n2)ccc1O, the growth is reported as 92.6%.
COC(=O)[C@]1(C)CCC[C@]2(C)[C@H]3C[C@H]4C(C(C)C)=C[C@]3(CC[C@H]21)[C@@H]1C(=O)CC[C@H](OCCC#N)[C@@H]14 was tested, and the growth was 113%.
For c1cc2[nH]ncc2cc1-c1nc2ccc3[nH]ncc3c2c2c1CCC2, the growth was -4.44% (active).
CCCCS(=O)(=O)c1cc(Nc2ccc(O)c3c2C(=O)c2ccccc2C3=O)ccc1C showed a growth of 75%.
FC(F)(F)Oc1ccc2c(c1)C[C@H]1C[C@@H](c3ccoc3)N2O1 showed a growth of 104%.
Cc1ccc(N(CSc2ccc(Cl)cc2)CSc2ccc(Cl)cc2)cc1 was tested, and the growth was -46.7% (active).
COc1ccc(C(=O)/C=C/c2ccccc2)cc1S(N)(=O)=O showed a growth of 64.2%.
O=C1Nc2c(ccc(Cl)c2Cl)/C1=C/c1ccc(O)cc1 showed a growth of 76.9%.
For O=C(CCCCCCN1CC(=O)N2[C@@H](C3CCCCC3)c3[nH]c4ccccc4c3C[C@H]2C1=O)NO, the growth was 5.7% (active).
In the case of COc1ccc(C2Nc3c(c(C(C)(C)C)nn3-c3ccccc3)C(=O)CS2)cc1 (stereo not given), the growth is reported as 129%.
COc1ncc(-c2ccc3nccc(C#CCCCCC(=O)O)c3c2)cc1NS(=O)(=O)c1ccc(F)cc1F showed a growth of 26.8%.
Work on O=C(O)c1ccc2c(c1)C(=O)c1ccccc1C2=O yielded a growth of 102%.
Work on COC(=O)[C@]12CC[C@@H](C)[C@H](C)[C@@H]1C1=CC(=O)[C@@H]3[C@@]4(C)C[C@@H](O)[C@H](O)[C@@]5(C)COC(=C45)C[C@@]3(C)[C@]1(C)CC2 yielded a growth of 41.9%.
O=S(=O)(O)c1ccc(O)c(C2CCCCC2)c1 was tested, and the growth was 131%.
For CCCCCc1c(C)[nH]c(/C=C2\N=C(c3ccc[nH]3)C=C2Oc2ccccc2)c1C, the growth was -49.6% [100 µM] (active).
